Assay results from PubChem BioAssay (Tox21).
“And” between values parts separate entries of the source, which are not always exact repeats. Identical values can stand only once. Inconclusive results are not listed. Some compounds were tested as several samples or in several runs, with calls that do not always agree. The source made the active and inactive calls. Unless noted, calls follow the shape of the dose curve; as a rule, active = well fitted curve in the direction sought with a large enough effect in the repeat runs; inconclusive = weak or mixed curves; inactive = no such curve, though single readings can be large; an effect the other way counts as inactive or inconclusive.

What was measured:
[1] = Human pregnane X receptor (PXR) small molecule agonists, qHTS cell viability counter screen (AID 1346977); also: nearly all actives have a fitted effect of over 50% in size
Outline: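 HepG2 cells stably carrying the PXR-Luc reporter are cultured with 5% charcoal-stripped FBS and treated with compounds for 24hr. CellTiter-Fluor is added at 23hr and fluorescence is read after 1hr.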

[2] = Caspase-3/7 induction in HepG2 cells by small molecules, qHTS assay (AID 1346978); also: nearly all actives have a fitted effect of over 15% in size
Outline: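 Wild-type HepG2 cells (2,000/well) were settled 5 h at 37 C, 5% CO2, then exposed to compounds in DMSO for 17 h. Caspase-3/7 activity was read by luminescence 30 min after adding Caspase-Glo 3/7 reagent at room temperature.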

[3] = Caspase-3/7 induction in CHO-K1 cells by small molecules, qHTS cell viability counter screen (AID 1346979); also: nearly all actives have a fitted effect of over 35% in size
Outline: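 Seeding: 1,500 CHO-K1 cells/well. Rest: 5hr, 37C. Treatment: compounds in DMSO, 16hr. Read: CellTiter-Fluor, 1hr, fluorescence.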

[4] = Caspase-3/7 induction in CHO-K1 cells by small molecules, qHTS assay (AID 1346980); also: nearly all actives have a fitted effect of over 15% in size
Outline: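 Wild-type cells were seeded at 1,500 per well and settled 5 hr at 37 C, 5% CO2, then exposed to DMSO-dissolved compounds for 17 hr. Caspase-Glo 3/7 reagent was added, and luminescence was read after 30min at room temperature.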

[5] = Caspase-3/7 induction in HepG2 cells by small molecules, qHTS cell viability counter screen (AID 1346981); also: series mostly up to about 92 µM; nearly all actives have a fitted effect of over 30% in size
Outline: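 Fluorescence read-out of live-cell protease activity (CellTiter-Fluor) after 1 hr with reagent. This was measured in the same wells as the caspase-3/7 luminescence, on HepG2 cells exposed to DMSO-dissolved compounds for 16 hr at 37 C.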

[6] = target: Nuclear receptor subfamily 1 group I member 2 (Homo sapiens) (UniProt O75469); experiment: Human pregnane X receptor (PXR) small molecule agonists, qHTS assay (AID 1346982); also: nearly all actives have a fitted effect of over 35% in size; also: potency is read from the fitted curve at half-maximal effect
Nuclear receptor subfamily 1 group I member 2 (Homo sapiens), sequence (O75469 whole entry, looked up): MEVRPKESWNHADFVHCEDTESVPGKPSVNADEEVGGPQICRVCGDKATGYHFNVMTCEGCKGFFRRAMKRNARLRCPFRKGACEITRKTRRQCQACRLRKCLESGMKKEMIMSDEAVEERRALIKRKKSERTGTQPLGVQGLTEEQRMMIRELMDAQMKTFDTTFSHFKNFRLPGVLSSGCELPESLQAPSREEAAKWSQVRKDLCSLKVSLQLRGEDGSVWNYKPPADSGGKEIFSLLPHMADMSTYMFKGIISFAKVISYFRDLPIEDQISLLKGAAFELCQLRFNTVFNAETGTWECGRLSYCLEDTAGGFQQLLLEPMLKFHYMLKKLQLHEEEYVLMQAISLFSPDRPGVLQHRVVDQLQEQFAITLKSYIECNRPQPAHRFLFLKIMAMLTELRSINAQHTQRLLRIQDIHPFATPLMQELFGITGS
Outline: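 HepG2 PXR-Luc reporter line, 5% charcoal-stripped FBS; 5 hr pre-incubation, compound (DMSO) 24 hr at 37 C/5% CO2; ONE-Glo 30 min RT; luminescence read-out.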

[7] = target: Nuclear receptor subfamily 1 group I member 2 (Rattus norvegicus) (UniProt Q9R1A7); experiment: Rat pregnane X receptor (rPXR) activation by small molecules, qHTS assay (AID 1346983); details: rPXR luciferase reporter cells, One-Glo luminescence, 24 h; stronger effect = higher value; also: nearly all actives have a fitted effect of over 20% in size
Nuclear receptor subfamily 1 group I member 2 (Rattus norvegicus), sequence (Q9R1A7 whole entry, looked up): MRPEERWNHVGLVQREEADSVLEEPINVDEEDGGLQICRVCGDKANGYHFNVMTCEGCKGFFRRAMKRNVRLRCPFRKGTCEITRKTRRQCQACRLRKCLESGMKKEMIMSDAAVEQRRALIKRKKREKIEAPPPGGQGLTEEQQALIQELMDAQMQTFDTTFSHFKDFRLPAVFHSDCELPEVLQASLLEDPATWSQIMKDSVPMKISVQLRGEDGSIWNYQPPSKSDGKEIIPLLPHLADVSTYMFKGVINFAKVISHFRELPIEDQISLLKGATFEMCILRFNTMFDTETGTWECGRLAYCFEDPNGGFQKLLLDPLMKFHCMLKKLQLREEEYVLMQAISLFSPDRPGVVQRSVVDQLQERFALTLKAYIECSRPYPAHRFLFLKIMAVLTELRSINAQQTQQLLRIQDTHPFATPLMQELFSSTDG
Outline: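 Cell-based rPXR luciferase reporter assay, 2,000 cells per well, rested 5hr at 37 C before compound addition in DMSO, then 24 hr at 37 C. One-Glo reagent was added and luminescence read after 30 min at room temperature.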

[8] = target: Nuclear receptor subfamily 1 group I member 2 (Homo sapiens) (UniProt O75469); experiment: CYP3A4 induction through human pregnane X receptor (PXR) by small molecules, qHTS assay (AID 1346984); also: nearly all actives have a fitted effect of over 40% in size
Outline: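 HepG2-derived DPX-2 line carrying PXR plus a CYP3A4-promoter luciferase reporter; cells plated 5 hr, compound-exposed 24 hr at 37C. CYP3A4 activity probed with 3uM (final) Luciferin-IPA for 3hr, then luciferase read after One-Glo.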

[9] = target: Nuclear receptor subfamily 1 group I member 2 (Homo sapiens) (UniProt O75469); experiment: Human pregnane X receptor (PXR) activation by small molecules, qHTS assay (AID 1346985); also: nearly all actives have a fitted effect of over 40% in size
Outline: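 DPX-2 cells (HepG2 co-transfected with a PXR response element and a CYP3A4-promoter luciferase construct) were seeded at 2,000 per well, rested 5 hr at 37C, then exposed to DMSO-dissolved compounds for 24 hr. Activation was read as luciferase luminescence.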

[10] = target: Acetylcholinesterase (Homo sapiens) (UniProt P22303); experiment: Acetylcholinesterase (AChE) small molecule antagonists: colormetric cell-based qHTS assay (AID 1347395; calls by dose curve; also: nearly all actives have a fitted effect of over 30% in size)
Acetylcholinesterase (Homo sapiens), sequence (P22303 whole entry, looked up): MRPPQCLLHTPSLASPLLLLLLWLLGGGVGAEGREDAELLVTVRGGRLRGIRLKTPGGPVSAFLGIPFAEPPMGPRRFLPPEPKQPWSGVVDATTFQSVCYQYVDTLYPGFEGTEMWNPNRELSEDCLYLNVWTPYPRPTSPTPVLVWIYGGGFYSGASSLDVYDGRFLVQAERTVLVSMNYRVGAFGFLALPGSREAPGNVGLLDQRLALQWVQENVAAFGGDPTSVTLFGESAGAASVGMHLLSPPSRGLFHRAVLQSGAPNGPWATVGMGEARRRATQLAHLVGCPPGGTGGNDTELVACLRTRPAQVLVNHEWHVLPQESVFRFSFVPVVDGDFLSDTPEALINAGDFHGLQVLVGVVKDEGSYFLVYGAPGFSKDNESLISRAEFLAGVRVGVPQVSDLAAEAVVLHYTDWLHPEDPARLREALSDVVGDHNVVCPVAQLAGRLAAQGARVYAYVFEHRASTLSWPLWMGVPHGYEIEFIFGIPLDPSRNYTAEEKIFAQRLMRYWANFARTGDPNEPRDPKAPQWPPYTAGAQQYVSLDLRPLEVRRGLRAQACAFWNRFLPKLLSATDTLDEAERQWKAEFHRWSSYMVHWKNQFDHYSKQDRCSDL
Outline: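 Quantitative HTS in attached SH-SY5Y cells: 30 min compound exposure, then 90 min with acetylthiocholine and DTNB at 37 C; colour from thiocholine reports AChE activity.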

[11] = target: Acetylcholinesterase (Homo sapiens) (UniProt P22303); experiment: Acetylcholinesterase (AChE) small molecule antagonists: enzyme-based qHTS assay (AID 1347397; calls by dose curve; also: nearly all actives have a fitted effect of over 55% in size); details: Potency: AChE enzyme activity inhibition; outcome: AChE enzyme activity inhibition
Outline: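 Compound or DMSO vehicle was pin-transferred onto recombinant human AChE (50 mU/mL as dispensed) and left 30 min at room temperature. Acetylthiocholine with DTNB then started the reaction, read colorimetrically 10 min later.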

[12] = target: Acetylcholinesterase (Homo sapiens) (UniProt P22303); experiment: Acetylcholinesterase (AChE) small molecule antagonists: fluorescence cell-based qHTS assay (AID 1347398; calls by dose curve; also: nearly all actives have a fitted effect of over 50% in size); details: Potency: AChE activity; outcome: AChE activity
Outline: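 Using neuroblastoma SH-SY5Y cells as the enzyme source, test chemicals are preincubated 30 min at 37 C; AChE-driven acetylthiocholine cleavage is then quantified by thiocholine-dependent Thiolite Green fluorescence after 40 min at room temperature.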

[13] = target: Acetylcholinesterase (Homo sapiens) (UniProt P22303); experiment: Acetylcholinesterase (AChE) small molecule antagonists: enzyme-based qHTS assay with human liver microsomes (AID 1347399; calls by dose curve; also: nearly all actives have a fitted effect of over 60% in size); details: Potency: qHTS inhibition; outcome: qHTS inhibition
Outline: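 Recombinant human AChE (50 mU/mL in the enzyme mix) and human liver microsomes (0.25 mg/mL final) were preincubated with compound and NADPH (0.25 mg/mL final) for 30 min at 37 C. Acetylthiocholine/DTNB was then added; thiocholine was read colorimetrically after 10 min at room temperature.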

[14] = target: Cytochrome P450 2D6 (Homo sapiens) (UniProt P10635); experiment: Cytochrome P450 Family 2 Subfamily D Member 6 (CYP2D6) small molecule antagonists: luciferase reporter qHTS assay (AID 1671196); also: nearly all actives have a fitted effect of over 50% in size; also: potency is read from the fitted curve at half-maximal effect
Outline: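 Luminogenic proluciferin substrate, CYP2D6 enzyme; 10 min RT preincubation with compound, NADPH regeneration system added, 1 h RT. Stop/detection reagent, 20 min RT, luminescence read (RLU). Signal proportional to CYP activity.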

[15] = target: Cytochrome P450 2C19 (Homo sapiens) (UniProt P33261); experiment: Cytochrome P450 Family 2 Subfamily C Member 19 (CYP2C19) small molecule antagonists: luciferase reporter qHTS assay (AID 1671197); also: nearly all actives have a fitted effect of over 65% in size; also: potency is read from the fitted curve at half-maximal effect
Cytochrome P450 2C19 (Homo sapiens), sequence (P33261 whole entry, looked up): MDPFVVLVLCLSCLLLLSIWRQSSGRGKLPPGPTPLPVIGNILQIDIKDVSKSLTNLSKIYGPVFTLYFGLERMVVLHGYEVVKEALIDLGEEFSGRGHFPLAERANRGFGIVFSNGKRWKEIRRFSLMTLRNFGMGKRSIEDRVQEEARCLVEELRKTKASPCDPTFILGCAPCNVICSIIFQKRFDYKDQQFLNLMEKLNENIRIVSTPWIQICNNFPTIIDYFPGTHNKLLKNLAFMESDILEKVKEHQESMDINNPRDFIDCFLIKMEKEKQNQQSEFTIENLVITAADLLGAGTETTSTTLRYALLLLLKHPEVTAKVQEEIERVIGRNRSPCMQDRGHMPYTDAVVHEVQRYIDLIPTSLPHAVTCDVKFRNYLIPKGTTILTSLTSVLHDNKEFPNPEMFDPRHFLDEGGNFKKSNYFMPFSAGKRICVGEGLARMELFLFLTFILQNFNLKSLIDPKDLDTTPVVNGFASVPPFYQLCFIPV
Outline: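 CYP2C19 P450-Glo, 1536-well qHTS. Cpd + enzyme/proluciferin substrate 10 min RT; + NADPH regen, 37C 1 h; stop with luciferin detection reagent, 20 min RT, luminescence (RLU). Pos ctrl ketoconazole.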

[16] = target: Cytochrome P450 2C9 (Homo sapiens) (UniProt P11712); experiment: Cytochrome P450 Family 2 Subfamily C Member 9 (CYP2C9) small molecule antagonists: luciferase reporter qHTS assay (AID 1671198); also: nearly all actives have a fitted effect of over 50% in size; also: potency is read from the fitted curve at half-maximal effect
Cytochrome P450 2C9 (Homo sapiens), sequence (P11712 whole entry, looked up): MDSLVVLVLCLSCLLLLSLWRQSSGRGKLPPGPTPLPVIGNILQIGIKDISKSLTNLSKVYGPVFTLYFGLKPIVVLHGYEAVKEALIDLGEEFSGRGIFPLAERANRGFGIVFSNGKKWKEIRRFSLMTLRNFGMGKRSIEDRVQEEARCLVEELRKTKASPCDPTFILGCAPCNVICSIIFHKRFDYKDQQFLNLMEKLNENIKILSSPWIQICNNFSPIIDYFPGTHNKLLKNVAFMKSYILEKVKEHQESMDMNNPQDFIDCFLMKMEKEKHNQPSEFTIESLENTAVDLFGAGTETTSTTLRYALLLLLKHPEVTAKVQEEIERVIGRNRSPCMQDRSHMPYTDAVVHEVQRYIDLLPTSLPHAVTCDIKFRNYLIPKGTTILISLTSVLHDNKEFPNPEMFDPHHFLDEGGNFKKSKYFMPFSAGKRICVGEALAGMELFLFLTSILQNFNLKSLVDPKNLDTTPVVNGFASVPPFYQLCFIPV
Outline: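 CYP2C9 activity was measured with a P450-Glo proluciferin substrate. Enzyme–substrate mix was held with compound for 10 min at room temperature, then NADPH regeneration solution was added for 1 h at 37C. Luciferin product was read as luminescence.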

[17] = target: Cytochrome P450 1A2 (Homo sapiens) (UniProt P05177); experiment: Cytochrome P450 Family 1 Subfamily A Member 2 (CYP1A2) small molecule antagonists: luciferase reporter qHTS assay (AID 1671199)
Cytochrome P450 1A2 (Homo sapiens), sequence (P05177 whole entry, looked up): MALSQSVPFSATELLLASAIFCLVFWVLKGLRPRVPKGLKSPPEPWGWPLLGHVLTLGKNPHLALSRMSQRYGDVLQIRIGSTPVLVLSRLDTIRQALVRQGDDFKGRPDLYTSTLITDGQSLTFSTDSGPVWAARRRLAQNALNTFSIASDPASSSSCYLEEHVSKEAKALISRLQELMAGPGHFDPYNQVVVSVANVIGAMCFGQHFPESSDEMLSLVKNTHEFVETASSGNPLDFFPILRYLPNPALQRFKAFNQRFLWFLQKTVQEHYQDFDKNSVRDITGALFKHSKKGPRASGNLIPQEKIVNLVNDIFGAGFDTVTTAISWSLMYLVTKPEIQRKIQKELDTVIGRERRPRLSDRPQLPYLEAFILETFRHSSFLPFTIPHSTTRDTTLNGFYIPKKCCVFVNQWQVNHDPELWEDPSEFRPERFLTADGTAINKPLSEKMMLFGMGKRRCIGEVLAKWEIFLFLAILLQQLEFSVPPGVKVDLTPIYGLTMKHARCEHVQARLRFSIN
Outline: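 Luminescence readout (relative luminescence units) after luciferin detection reagent, 20 min RT. Preceded by 1 h room-temperature CYP1A2 reaction with NADPH regeneration solution following 10 min compound preincubation with enzyme and proluciferin substrate. Furafylline positive control.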

[18] = target: Voltage-gated inwardly rectifying potassium channel KCNH2 (Homo sapiens) (UniProt Q12809); experiment: Human Ether-a-go-go-Related Gene (hERG) channel small molecule antagonists: fluorescence cell-based qHTS assay (AID 1671200); also: nearly all actives have a fitted effect of over 50% in size; also: potency is read from the fitted curve at half-maximal effect
Voltage-gated inwardly rectifying potassium channel KCNH2 (Homo sapiens), sequence (Q12809 whole entry, looked up): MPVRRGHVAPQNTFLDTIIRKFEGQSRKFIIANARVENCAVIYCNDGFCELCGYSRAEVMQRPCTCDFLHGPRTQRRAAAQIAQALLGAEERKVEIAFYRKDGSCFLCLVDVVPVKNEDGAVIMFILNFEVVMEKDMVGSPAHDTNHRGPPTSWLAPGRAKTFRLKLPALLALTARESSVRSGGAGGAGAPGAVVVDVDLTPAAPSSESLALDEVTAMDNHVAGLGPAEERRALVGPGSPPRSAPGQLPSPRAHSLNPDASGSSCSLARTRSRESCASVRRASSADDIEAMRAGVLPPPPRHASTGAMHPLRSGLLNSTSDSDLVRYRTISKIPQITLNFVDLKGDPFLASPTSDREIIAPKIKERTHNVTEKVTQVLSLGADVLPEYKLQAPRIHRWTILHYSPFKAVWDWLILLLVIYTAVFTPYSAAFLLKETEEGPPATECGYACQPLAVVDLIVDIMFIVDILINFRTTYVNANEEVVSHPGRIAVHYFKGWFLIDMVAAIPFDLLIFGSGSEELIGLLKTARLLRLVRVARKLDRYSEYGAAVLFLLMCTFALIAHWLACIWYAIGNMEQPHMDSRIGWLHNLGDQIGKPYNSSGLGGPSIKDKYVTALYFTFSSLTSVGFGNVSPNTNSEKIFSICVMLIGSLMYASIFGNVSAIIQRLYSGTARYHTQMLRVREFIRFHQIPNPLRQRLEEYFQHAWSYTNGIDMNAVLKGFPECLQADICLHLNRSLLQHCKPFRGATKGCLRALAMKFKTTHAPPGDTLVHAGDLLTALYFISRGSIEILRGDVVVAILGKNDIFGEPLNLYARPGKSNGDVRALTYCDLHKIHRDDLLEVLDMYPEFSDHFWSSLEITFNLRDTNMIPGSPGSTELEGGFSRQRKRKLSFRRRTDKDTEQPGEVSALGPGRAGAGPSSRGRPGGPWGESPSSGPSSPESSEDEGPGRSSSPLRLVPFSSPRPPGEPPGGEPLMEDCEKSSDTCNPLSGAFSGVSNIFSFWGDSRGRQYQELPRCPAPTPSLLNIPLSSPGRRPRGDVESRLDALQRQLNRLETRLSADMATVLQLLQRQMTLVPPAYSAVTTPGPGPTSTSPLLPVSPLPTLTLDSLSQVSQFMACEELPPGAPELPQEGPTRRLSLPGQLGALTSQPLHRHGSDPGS
Outline: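 First, 1000 cells per well are seeded and cultured overnight at 37 C. Next, FluxOR II dye is loaded for 1 h at room temperature, protected from light. After 10 more minutes, stimulus is added and fluorescence is read.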

[19] = target: Cytochrome P450 3A4 (Homo sapiens) (UniProt P08684); experiment: Cytochrome P450 Family 3 Subfamily A Member 4 (CYP3A4) small molecule antagonists: luciferase reporter qHTS assay (AID 1671201)
Cytochrome P450 3A4 (Homo sapiens), sequence (P08684 whole entry, looked up): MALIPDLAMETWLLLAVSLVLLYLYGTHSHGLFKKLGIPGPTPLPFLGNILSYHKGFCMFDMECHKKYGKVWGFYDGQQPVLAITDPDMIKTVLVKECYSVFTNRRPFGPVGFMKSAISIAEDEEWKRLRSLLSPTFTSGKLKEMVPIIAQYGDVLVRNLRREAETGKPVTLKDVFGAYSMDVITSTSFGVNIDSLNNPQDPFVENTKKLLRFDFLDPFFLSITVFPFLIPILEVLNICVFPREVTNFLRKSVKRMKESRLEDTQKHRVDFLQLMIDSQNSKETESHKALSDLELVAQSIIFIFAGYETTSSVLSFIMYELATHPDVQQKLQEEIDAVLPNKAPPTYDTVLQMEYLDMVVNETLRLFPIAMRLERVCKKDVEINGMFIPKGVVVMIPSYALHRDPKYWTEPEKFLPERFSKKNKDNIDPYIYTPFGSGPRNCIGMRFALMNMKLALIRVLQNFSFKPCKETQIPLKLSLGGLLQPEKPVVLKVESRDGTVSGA
Outline: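 Enzyme and proluciferin substrate are mixed with test chemicals for 10 min, then NADPH regeneration system drives turnover for 1 h at room temperature. A detection reagent halts the reaction; luminescence after 20 min gives relative activity.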
% is scaled to controls: 0 for no effect and ±100 for the full control effect.

CC(C)(C)NCC(O)c1ccccc1Cl (centres undefined)
inactive: Potency [1] | Potency [2] | Potency [3] | Potency [4] | Potency [5] | Potency [6] | max activation [7] -2.03% | outcome [8] | Potency [9] | Potency [10] | Potency [11] | Potency [12] | Potency [13] | Potency [15] | Potency [16] | Potency [17] | Potency [18] | Potency [19]
active: Potency [14] 9.77 µM

C=CCN1C[C@H](C)N([C@H](c2ccc(C(=O)N(CC)CC)cc2)c2cccc(OC)c2)C[C@H]1C
active: Potency [6] 11.9 µM | Potency [14] 3.09 µM | Potency [18] 3.01 µM
inactive: Potency [1] | Potency [2] | Potency [3] | Potency [4] | Potency [5] | max activation [7] 5.88% | outcome [8] | Potency [10] | Potency [11] | Potency [12] | Potency [15] | Potency [16] | Potency [17]

CCOC(=O)NC(O)C(Cl)(Cl)Cl (centres undefined)
inactive: Potency [1] | Potency [2] | Potency [3] | Potency [4] | Potency [5] | Potency [6] | max activation [7] -1.22% | outcome [8] | Potency [9] | Potency [10] | Potency [11] | Potency [12] | Potency [13] | Potency [14] | Potency [16] | Potency [17] | Potency [18]

OC[P+](CO)(CO)CO
active: Potency [6] 61.8 µM
inactive: Potency [1] | Potency [2] | Potency [3] | Potency [4] | Potency [5] | Potency [10] | Potency [11] | Potency [12] | Potency [13] | Potency [14] | Potency [15] | Potency [16] | Potency [17] | Potency [18] | Potency [19]

OCCSSCCO
inactive: Potency [1] | Potency [2] | Potency [3] | Potency [4] | Potency [5] | Potency [6] | Potency [10] | Potency [11] | Potency [12] | Potency [13] | Potency [14] | Potency [18]
active: Potency [15] 56.4 µM

CC(Oc1cccc(Cl)c1)C(=O)O (centres undefined)
inactive: Potency [1] | Potency [2] | Potency [3] | Potency [4] | Potency [5] | Potency [6] | Potency [10] | Potency [11] | Potency [12] | Potency [13] | Potency [14] | Potency [15] | Potency [17] | Potency [19]

Nc1cc(Cl)cc(C(=O)O)c1Cl
inactive: Potency [1] | Potency [2] | Potency [3] | Potency [4] | Potency [5] | Potency [6] | Potency [10] | Potency [11] | Potency [12] | Potency [13] | Potency [15] | Potency [18] | Potency [19]
39.6 µM (active) and inactive: Potency [14]

O=C(O)COc1cc(Cl)c(Cl)cc1Cl
inactive: Potency [1] | Potency [2] | Potency [3] | Potency [4] | Potency [5] | Potency [6] | Potency [10] | Potency [11] | Potency [12] | Potency [14] | Potency [15] | Potency [17] | Potency [18] | Potency [19]
active: Potency [16] 63.4 µM and 39.9 µM
